IL1B secr inh: inhibitors of inflammasome signaling (IL-1 beta secretion); THP-1 LPS/ATP IL-1B secretion, AlphaLISA, 16 h; active compounds read low; activity change, % at 57.5 µM; hit rate 4.7% among 360,000; AID 743279; in the data active = activity change below about -50%; inconclusive = mostly about -30% to -49%
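THP-1 cells pretreated 1 hr with compounds (up to 57.5 uM final), then stimulated with LPS (250 ng/mL final) plus ATP (1.25 mM final); secreted IL-1B measured by AlphaLISA after 16 hr, decreased signal indicating inhibition.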
Giardia kill: Giardia lamblia killing. AID 540267. activity change, % at 7.66 µM, hits read low. Giardia lamblia trophozoite viability. hit rate 0.15% among 340,000; in the data active = activity change below about -80%; inconclusive = between about -30% and that limit;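 note: parasites exposed to compound for two days anaerobically before the ATP read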
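Giardia lamblia trophozoites (100 cells/well) were incubated with compounds for 48 h at 37 deg C under anaerobic conditions. Viability was read as ATP content by one-step luminescence after 15-30 min at room temperature.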
TDP1 block: blocks human tyrosyl-DNA phosphodiesterase 1; Q9NUW8; recombinant TDP1, AlphaScreen DNA substrate cleavage; Potency, µM (doses to about 130 µM), without a hit: at the highest dose activity change, negative = inhibition, most hits filed as inhibitors; hit rate 0.28% among 350,000; note: potency is the fitted concentration of half-maximal effect; nearly all actives have a fitted effect of over 40% in size
Target sequence (Q9NUW8 whole entry, looked up): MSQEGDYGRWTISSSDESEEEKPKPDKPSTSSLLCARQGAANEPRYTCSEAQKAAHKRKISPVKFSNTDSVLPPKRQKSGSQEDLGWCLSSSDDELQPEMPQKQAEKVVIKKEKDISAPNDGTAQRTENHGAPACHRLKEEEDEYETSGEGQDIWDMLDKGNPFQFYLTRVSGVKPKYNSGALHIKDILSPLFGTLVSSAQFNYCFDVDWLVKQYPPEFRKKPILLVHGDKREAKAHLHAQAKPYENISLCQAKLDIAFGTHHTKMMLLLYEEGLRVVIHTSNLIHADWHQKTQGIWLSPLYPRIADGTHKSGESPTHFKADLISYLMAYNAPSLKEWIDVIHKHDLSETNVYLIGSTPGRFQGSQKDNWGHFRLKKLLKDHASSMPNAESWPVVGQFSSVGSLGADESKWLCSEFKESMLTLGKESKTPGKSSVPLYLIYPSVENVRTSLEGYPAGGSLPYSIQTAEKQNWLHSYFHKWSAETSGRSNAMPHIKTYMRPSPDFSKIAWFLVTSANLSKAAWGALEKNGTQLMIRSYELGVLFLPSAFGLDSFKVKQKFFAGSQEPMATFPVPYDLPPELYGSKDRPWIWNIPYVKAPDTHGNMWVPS
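E. coli-derived human Tdp1, 1 nM final. Cpd preinc 15 min RT; substrate 15 nM final, 5 min RT; AS bead mix 10 ug/ml final, 10 min RT. Signal loss = tyrosine-FITC cleavage. No-enzyme wells = max signal.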
TDP1 cell CPT: DT40-hTDP1 cell growth loss with CPT; chicken DT40 Tdp1-/-;hTDP1 cells + 20 nM CPT, ATP luminescence, 48 h; hit rate 12% among 420,000; Potency, µM (series often up to 46.2 µM), without a hit: top-dose activity change, negative = growth inhibition, actives largely listed as inhibitors; note: potency is the fitted concentration of half-maximal effect; nearly all actives have a fitted effect of over 55% in size
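Chicken DT40 Tdp1-/- cells stably complemented with human TDP1 were seeded at 400 cells/well in medium containing 20 nM camptothecin, exposed to pin-transferred compounds, and grown at 37 °C for at least 48 hr. Viability was read as ATP luminescence.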
DT40 TDP1 no CPT: qHTS for Inhibitors of human tyrosyl-DNA phosphodiesterase 1 (TDP1): qHTS in cells in absence of CPT. AID 686978, 2013. Potency, µM (top dose mostly 46.2 µM), without a hit: at the top dose activity change, negative = growth inhibition, most hits filed as inhibitors. DT40 Tdp1-/- hTDP1 cells, no CPT, ATP luminescence, 48 h. hit rate 15% among 420,000; note: potency is the fitted concentration of half-maximal effect; nearly all actives have a fitted effect of over 55% in size
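Readout: luminescence from CellTiter-Glo after 30 min in the dark at RT. Cells: DT40 Tdp1-/- with stable hTDP1, 400/well. Exposure: compounds alone, ≥48 hr, 37 °C.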
ELG1 repair inh: ELG1-dependent DNA repair inhibition; HEK293T ELG1-luciferase reporter, luminescence, 16 h; DNA damage induced by 5-fluorouridine; Potency, µM (doses to about 46.1 µM), for inactives: at the highest dose activity change, negative = inhibition, most hits filed as inhibitors; hit rate 2.3% among 330,000; AID 504467; note: potency is the fitted concentration of half-maximal effect; nearly all actives have a fitted effect of over 55% in size
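Overnight (16 hr) co-exposure of 2,000 cells/well to 5-fluorouridine and compound at 37 °C preceded detection. Luciferase was quantified via ONE-Glo luminescence; loss of signal denotes inhibition.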
* marks the source's active call; other numbers are inactive results; i = inactive; ? = inconclusive; / = no result given; [ ] = another dose, or the depositor's remark. Rows were chosen to be rich in hits. Some 19% of all compounds tested hit in one or more screens of this group. Unless noted, calls come from the whole dose curve; as a rule, active = well fitted curve in the direction sought with a large enough effect; inconclusive = small, poorly fitted or top-dose-only effect, or another doubt; inactive = no such curve, though single readings can be large; an effect the other way counts as inactive or inconclusive. % is set by controls: 0 for no effect and ±100 for the full control effect.

SMILES	IL1B secr inh	Giardia kill	TDP1 block	TDP1 cell CPT	DT40 TDP1 no CPT	ELG1 repair inh
COc1ccc(C(=O)/C=C2/C(=O)Nc3ccccc32)c(OC)c1	-101*	-7	/	4.1µM*	2.6µM*	0%
COc1ccc(CN(C)CC(O)COC(c2ccc(OC)cc2)c2ccc(OC)cc2)cc1 (stereo unspecified)	?	-21	/	?	23µM*	-12%
Cc1ccc(OCCN2CCCC2)cc1	18	-1	4%	-11%	1%	1%
O=C(CN1CCN(S(=O)(=O)N2CCCCCC2)CC1)Nc1ccc(Br)cc1	-27	8	3%	?	?	?
Cc1ccc(S(=O)(=O)N2C[C@H]3C(=O)C[C@@H](c4ccccc4F)N(S(=O)(=O)c4ccc(C)cc4)[C@H]3C[C@H]2c2ccccc2F)cc1	-21	/	/	8.2µM*	10µM*	/
CC(NC(=O)Cn1c(-c2cccs2)cc2cc(F)ccc21)c1ccccc1 (stereo unspecified)	/	/	-6%	?	?	/
O=C(CCC(=O)NNc1nc2ccccc2c2nc(-c3ccccc3)nn12)NCCCN1CCOCC1	-14	-29	0%	-6%	-19%	-11%
CCC1(CC)SC(N)=NC1=O	3	14	/	-5%	-7%	/
COc1cc2ccccc2cc1C(=O)NC1CCC(C)CC1 (stereo unspecified)	-51*	5	-6%	?	-62%	?
Clc1ccc(-c2nc(NCCN3CCOCC3)c3ccccc3n2)cc1	-61*	5	2%	?	?	-24%
N#Cc1ccccc1NC(=O)COC(=O)c1ccc2c(c1)OCO2	3	11	0%[56.1 µM]	2%	?	18%
CC(C)(C)c1ccc(C(=O)N2CCC(=O)N([C@H](COCc3ccc(Cl)cc3)Cc3ccccc3)CC2)cc1	/	/	-3%[96 µM]	/	/	/
Cc1ccc(NC(=O)c2noc3c2CCC3)cc1C	15	9	/	2%	?	?
CC(=O)N1CCN(c2ccc(NC(=O)c3ccccc3)cc2)CC1	3	-23	6%	6%	-7%	?
COc1ccc(C(=O)N2CCC(c3nc(-c4ccc(S(=O)(=O)N5CCCC5)cc4)no3)CC2)cc1	/	/	2%	23µM*	21µM*	/
c1coc(-c2nc3nc4ccccc4nc3n2-c2ccc3c(c2)OCCO3)c1	-7	6	4%	-26%	-24%	16µM*
Nc1ccc(S(=O)(=O)NC2(C(F)(F)F)NC(=O)N(c3ccccc3F)C2=O)cc1 (stereo unspecified)	8	-2	/	10%	2%	23%
COc1ccc(S(=O)(=O)Nc2ccccc2-c2nnn(CC(=O)Nc3ccccc3OC)n2)cc1	-1	11	3%	6.5µM*	8.2µM*	?
C#CCN(C[C@@H]1[C@@H](OC(=O)NC2CC2)[C@@H](OC(=O)NC2CC2)Cn2c(=O)n(CCCCCC)c(=O)n21)S(=O)(=O)c1ccc(C)cc1	-1	/	/	?	18µM*	/
CC(=O)Oc1cccc(/C=C2\C=C(c3ccc(C)cc3)OC2=O)c1	-9	19	-5%	18µM*	?	-11%
COCC1CCCCN1C(=O)c1ccc(OC2CCN(Cc3ccccn3)CC2)cc1 (stereo unspecified)	i	5	5%[56.1 µM]	10%	-7%	15%
CCNC(=S)N1CCC(C(=O)c2ccc(F)cc2)CC1	-24	/	/	?	-10%	/
CSc1ccc(/C=C(\NC(=O)c2ccc(C)cc2)C(=O)NN)cc1	?	-19	/	8%	4%	18µM*
COc1ccc(/C=C/C(=O)Nc2cccc(S(=O)(=O)NC3=NCCCCC3)c2)cc1OC	-16	-17	4%	15µM*	8.2µM*	?
C/C(=N\NC(=O)C1(C)CC1(Br)Br)c1ccc([N+](=O)[O-])cc1 (stereo unspecified)	0	4	6%	16%	?	?
SMILES	IL1B secr inh	Giardia kill	TDP1 block	TDP1 cell CPT	DT40 TDP1 no CPT	ELG1 repair inh
Cc1cccc([C@@H](NC(=O)OC(C)(C)C)C(=O)OC(C)(C)C)c1	19	7	-5%	-25%	-13%	20%
COc1ccc(-c2noc(N3CCC(C(=O)NCCCN4CCCCC4)CC3)n2)cc1	-17	16	/	3%	-10%	?
COC(=O)c1sc(N)c(C(=O)OC)c1COC(=O)c1c(C)noc1C	31	3	0%	3.7µM*	5.2µM*	?
Cc1ccc(Cl)cc1N1CCN(C(=O)c2cc3c(=O)n(C)c4ccccc4c3n2C)CC1	56	-4	2%	18µM*	16µM*	?
Cc1ccc(Nc2ncc3c(=O)[nH][nH]c(=O)c3n2)cc1	18	-3	/	8%	-3%	/
COc1cc2ccccc2cc1C(=O)NC1CCCC1	-16	-1	0%	?	?	?
O=C(NCCCN1CCCCC1)c1ccc2c(c1)sc1nc(-c3ccc(F)cc3)cn12	/	/	4%	4.1µM*	2.3µM*	/
O=C(/C=C/c1cccc([N+](=O)[O-])c1)Nc1cccc(NC(=O)c2cccs2)c1	-60*	10	5%	5.8µM*	18µM*	18µM*
Nc1ncnc(N2CCOCC2)n1	1	-17	/	1%	3%	/
COCCCN1C(=O)C(CC(=O)NC2CCCCC2)CC(C(=O)N(C)C)=C1C (stereo unspecified)	0	/	/	0%	-13%	/
COc1cccc(/C=C/c2nc(C#N)c(N3CCCCC3)o2)c1	/	/	2%	21µM*	23µM*	/
NC(=O)c1ccsc1NC(=O)COC(=O)/C=C/c1ccccc1	15	2	-10%[0.505 µM]	?	18µM*	?
CCOCCCN(Cc1ccco1)C(=O)c1cc2c(=O)[nH]c3ccc(C)cc3c2s1	-6	-1	-2%	23µM*	12µM*	16µM*
CC1(C(=O)NCCC(F)(F)F)Cc2c(-c3cccc(C(F)(F)F)c3)ccnc2O1 (stereo unspecified)	0	/	/	4.6µM*	3.3µM*	/
NC(=O)c1c(NC(=O)CN2CCN(S(=O)(=O)c3ccccc3)CC2)sc2c1CCC2	-51*	-1	/	13µM*	18µM*	?
COC(=O)C(NC(=O)c1ccccc1)C(C)(C)SCc1ccccc1 (stereo unspecified)	8	/	/	?	18µM*	/
O=C1NC(=Nc2cccnc2)S/C1=C/c1ccc(F)cc1	13	3	-1%	2.9µM*	3.3µM*	15%
COc1cc(=O)n2c(c1C(=O)N(C)Cc1ccsc1)CCN(Cc1cnn(C)c1C)CC2	/	/	/	0%	-5%	/

Assay outcomes deposited in PubChem by National Center for Advancing Translational Sciences (NCATS).
